# Experimental data published in PubChem BioAssay (NCATS).
# Records with an inconclusive call do not appear. Entries that show only a call come without a potency. Activity calls are given as the source filed them. Unless noted, calls come from the whole dose curve; as a rule, active = well fitted curve in the direction sought with a large enough effect; inconclusive = small, poorly fitted or top-dose-only effect, or another doubt; inactive = no such curve, though single readings can be large; an effect the other way counts as inactive or inconclusive.
# Legend:
# [1] = molecular target: D(1A) dopamine receptor (Homo sapiens) (UniProt P21728); assay: HTS Assay for Allosteric Agonists of the Human D1 Dopamine Receptor: Primary Screen for Antagonists (AID 488983);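 note: calcium flux response to an EC80 dopamine challenge measured with no-wash dye; nearly all actives have a fitted effect of over 65% in size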; note: potency is the fitted concentration of half-maximal effect
# Chain of D(1A) dopamine receptor (Homo sapiens) (P21728 whole entry, looked up): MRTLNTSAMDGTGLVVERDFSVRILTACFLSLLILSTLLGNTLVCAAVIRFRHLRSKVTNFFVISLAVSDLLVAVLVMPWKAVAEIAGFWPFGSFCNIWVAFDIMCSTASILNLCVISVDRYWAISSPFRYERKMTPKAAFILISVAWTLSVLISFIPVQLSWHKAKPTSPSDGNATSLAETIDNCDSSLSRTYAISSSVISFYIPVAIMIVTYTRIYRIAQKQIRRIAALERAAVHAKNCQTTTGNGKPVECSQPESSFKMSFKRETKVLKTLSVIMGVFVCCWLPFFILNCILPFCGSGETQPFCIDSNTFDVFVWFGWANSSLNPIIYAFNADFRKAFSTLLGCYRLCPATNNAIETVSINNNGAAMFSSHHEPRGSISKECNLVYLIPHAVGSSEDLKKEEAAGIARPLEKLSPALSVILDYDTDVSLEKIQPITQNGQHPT
# Summary of the method: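 Calcium-flux read-out in inducible HEK293 T-REx cells expressing D1, dye-loaded 30–90 min at room temperature. Kinetic reads: 180 s after compound (agonist phase), then 180 s after an EC80 dopamine challenge.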
# [2] = molecular target: ATP-dependent 6-phosphofructokinase (Trypanosoma brucei brucei) (UniProt O15648); assay: qHTS Assay to Find Inhibitors of T. brucei phosphofructokinase: hit validation (AID 492961); note: series mostly up to about 51 µM
# Chain of ATP-dependent 6-phosphofructokinase (Trypanosoma brucei brucei) (O15648 whole entry, looked up): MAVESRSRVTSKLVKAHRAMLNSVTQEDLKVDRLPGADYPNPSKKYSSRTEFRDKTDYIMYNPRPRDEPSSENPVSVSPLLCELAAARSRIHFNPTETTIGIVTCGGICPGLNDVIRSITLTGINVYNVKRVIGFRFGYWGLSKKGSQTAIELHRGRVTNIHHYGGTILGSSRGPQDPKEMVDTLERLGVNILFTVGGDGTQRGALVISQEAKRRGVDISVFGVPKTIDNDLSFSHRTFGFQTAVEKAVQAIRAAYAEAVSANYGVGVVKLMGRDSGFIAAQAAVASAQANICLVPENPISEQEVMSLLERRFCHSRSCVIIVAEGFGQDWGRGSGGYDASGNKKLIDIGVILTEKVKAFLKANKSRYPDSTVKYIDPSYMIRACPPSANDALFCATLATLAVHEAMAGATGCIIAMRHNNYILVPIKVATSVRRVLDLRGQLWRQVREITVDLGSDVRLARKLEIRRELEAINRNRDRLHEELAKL
# Summary of the method: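 Luminescence from ADP-Glo reports ADP generated as T. brucei PFK (1.25 nM) phosphorylates 0.5 mM fructose-6-phosphate using 0.1 mM ATP. Reactions ran 45 min at room temperature, pH 8.0.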
# [3] = Validation screen for small molecules that induce genotoxicity in human embryonic kidney (HEK293T) cells expressing luciferase-tagged ELG1 (AID 493106)
# Summary of the method: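 ELG1-luciferase reporter readout (ONE-Glo, 30 min, room temperature) after 16 hr compound treatment at 37 °C of HEK293T cells at 2,000 per well. Rising luminescence flags genotoxic stress.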
# [4] = molecular target: ATPase family AAA domain-containing protein 5 (Homo sapiens) (UniProt Q96QE3); assay: Validation screen for small molecules that inhibit ELG1-dependent DNA repair in human embryonic kidney (HEK293T) cells expressing luciferase-tagged ELG1 (AID 493107);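 note: series mostly up to about 46 µM; inhibitors lower the ELG1-luciferase luminescence signal; nearly all actives have a fitted effect of over 70% in size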
# Chain of ATPase family AAA domain-containing protein 5 (Homo sapiens) (Q96QE3 whole entry, looked up, the tested form may be a part): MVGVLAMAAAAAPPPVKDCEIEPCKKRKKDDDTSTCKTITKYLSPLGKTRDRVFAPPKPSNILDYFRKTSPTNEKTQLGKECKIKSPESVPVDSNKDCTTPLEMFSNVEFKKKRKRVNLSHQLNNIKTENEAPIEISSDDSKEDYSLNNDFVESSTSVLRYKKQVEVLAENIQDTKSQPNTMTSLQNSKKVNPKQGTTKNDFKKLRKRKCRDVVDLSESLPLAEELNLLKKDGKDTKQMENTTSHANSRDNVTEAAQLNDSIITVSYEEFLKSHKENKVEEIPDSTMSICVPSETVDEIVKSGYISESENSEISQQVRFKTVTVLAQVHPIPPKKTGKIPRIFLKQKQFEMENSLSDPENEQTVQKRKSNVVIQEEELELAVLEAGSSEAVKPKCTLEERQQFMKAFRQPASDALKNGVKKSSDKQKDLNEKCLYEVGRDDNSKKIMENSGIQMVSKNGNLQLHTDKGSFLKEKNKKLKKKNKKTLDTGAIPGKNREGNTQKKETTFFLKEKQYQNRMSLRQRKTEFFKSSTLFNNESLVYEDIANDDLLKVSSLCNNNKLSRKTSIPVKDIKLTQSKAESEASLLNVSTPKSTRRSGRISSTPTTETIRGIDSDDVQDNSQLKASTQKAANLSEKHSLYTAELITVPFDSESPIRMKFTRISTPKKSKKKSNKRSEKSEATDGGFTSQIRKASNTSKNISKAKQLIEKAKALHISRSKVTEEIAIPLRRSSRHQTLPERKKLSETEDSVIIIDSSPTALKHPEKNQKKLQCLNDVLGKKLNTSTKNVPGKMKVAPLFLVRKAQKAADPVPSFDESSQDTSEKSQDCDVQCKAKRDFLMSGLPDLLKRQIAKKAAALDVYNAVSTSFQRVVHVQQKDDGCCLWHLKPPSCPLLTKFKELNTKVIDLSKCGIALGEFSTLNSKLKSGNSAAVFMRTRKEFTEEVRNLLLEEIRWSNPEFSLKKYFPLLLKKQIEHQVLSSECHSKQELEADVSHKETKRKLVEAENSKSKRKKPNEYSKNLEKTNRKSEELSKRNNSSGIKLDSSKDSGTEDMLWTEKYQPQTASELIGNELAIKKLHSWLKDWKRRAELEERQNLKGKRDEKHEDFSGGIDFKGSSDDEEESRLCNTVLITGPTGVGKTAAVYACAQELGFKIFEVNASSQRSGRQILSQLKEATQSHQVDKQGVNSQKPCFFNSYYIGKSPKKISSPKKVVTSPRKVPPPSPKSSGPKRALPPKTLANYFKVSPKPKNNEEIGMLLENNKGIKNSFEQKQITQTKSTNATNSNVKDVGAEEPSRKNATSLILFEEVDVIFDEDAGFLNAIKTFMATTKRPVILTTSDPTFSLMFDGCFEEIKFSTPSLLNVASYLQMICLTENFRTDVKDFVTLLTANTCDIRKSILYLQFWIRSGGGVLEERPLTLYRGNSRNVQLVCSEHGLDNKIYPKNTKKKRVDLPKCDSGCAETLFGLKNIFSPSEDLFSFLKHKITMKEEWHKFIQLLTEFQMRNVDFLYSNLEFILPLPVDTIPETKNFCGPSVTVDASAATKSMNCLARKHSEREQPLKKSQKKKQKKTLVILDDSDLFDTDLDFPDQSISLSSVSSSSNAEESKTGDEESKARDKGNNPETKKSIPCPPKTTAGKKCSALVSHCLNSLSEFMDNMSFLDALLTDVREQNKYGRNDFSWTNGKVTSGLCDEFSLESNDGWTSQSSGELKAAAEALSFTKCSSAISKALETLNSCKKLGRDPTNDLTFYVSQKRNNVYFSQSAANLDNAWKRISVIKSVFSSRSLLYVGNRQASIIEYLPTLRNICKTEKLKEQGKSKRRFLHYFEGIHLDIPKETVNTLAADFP
# Summary of the method: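 Luciferase read-out, ONE-Glo, 30 min at room temperature, follows 16 h co-exposure at 37 C of compound and the DNA-damaging agent 5-fluorouridine. Cells: HEK293T with ELG1-luciferase fusion, 2,000 per well, DMSO as vehicle.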
# [5] = Nrf2 qHTS screen for inhibitors: Validation (AID 493153; active = well fitted inhibition curve with a large enough effect in the main read-out, with a control signal flat, not every such curve was filed as active); conditions: Potency: luciferase luminescence; viability change: measured here: cytotoxicity max response
# Summary of the method: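 Concentration-response on A549 ARE_Fluc reporter cells exposed 18-24 h at 37 C, 5% CO2. Cytotoxicity read first by CellTiter-Fluor fluorescence (Ex 405/Em 525), then Nrf2 inhibition by BugLite luminescence after 15 min.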
# [6] = qHTS for Inhibitors of Cell Surface uPA Generation: Validation Assay (AID 493164);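 note: RAW 264.7 macrophage cells exposed to compound for 18 h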
# Summary of the method: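 ATP-Lite luminescence read-out: ATP remains high when uPA activity-dependent LF translocation into the cytoplasm is blocked. RAW 264.7 cells, 18 h compound exposure at 37 C; 7-point titration, 2.45 nM to 38.3 uM final.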
# [7] = molecular target: Peptidyl-prolyl cis-trans isomerase NIMA-interacting 1 (Homo sapiens) (UniProt Q13526); assay: qHTS Validation Assay to Find Inhibitors of Pin1 (AID 504536; active = well fitted inhibition curve with a large enough effect in the polarisation, with a control signal flat, not every such curve was filed as active; the % refers to the polarisation)
# Chain of Peptidyl-prolyl cis-trans isomerase NIMA-interacting 1 (Homo sapiens) (Q13526 whole entry, looked up): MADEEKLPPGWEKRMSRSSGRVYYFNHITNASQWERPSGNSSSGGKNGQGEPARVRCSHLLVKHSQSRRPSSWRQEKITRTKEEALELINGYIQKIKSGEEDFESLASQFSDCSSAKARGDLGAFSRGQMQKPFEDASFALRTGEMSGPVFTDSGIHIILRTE
# Summary of the method: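 Fluorescence polarization competition: compounds (titration) displace HiFluor-488-labeled Pin1-1b peptide from Pin1 (0.3 uM final) in pH 7.5 HEPES buffer with DTT, 10 min at room temperature; %Activity normalized to no-enzyme wells, curves fitted.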
# [8] = molecular target: Galactokinase (Homo sapiens) (UniProt P51570); assay: qHTS Validation Assay for Inhibitors of Human Galactokinase (GALK) (AID 493189)
# Chain of Galactokinase (Homo sapiens) (P51570 whole entry, looked up): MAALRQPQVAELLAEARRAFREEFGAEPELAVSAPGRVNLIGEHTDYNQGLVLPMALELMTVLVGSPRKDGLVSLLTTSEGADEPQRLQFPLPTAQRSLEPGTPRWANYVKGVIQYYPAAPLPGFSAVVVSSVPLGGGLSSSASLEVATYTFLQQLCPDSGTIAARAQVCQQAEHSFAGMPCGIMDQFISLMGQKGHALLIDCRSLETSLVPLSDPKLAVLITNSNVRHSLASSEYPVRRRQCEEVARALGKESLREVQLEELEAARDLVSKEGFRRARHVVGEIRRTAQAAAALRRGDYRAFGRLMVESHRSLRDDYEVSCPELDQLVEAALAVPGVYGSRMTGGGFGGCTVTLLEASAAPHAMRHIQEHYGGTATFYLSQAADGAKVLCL
# Summary of the method: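 GALK (5 nM) with 35 uM ATP and 100 uM galactose in HEPES pH 8.0 with MgCl2, NaCl, DTT and BSA. Reaction ran 1 h at room temperature. Residual ATP read by Kinase-Glo Plus luminescence.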
# [9] = Validation screen for small molecules that induce DNA re-replication in SW480 colon adenocarcinoma cells (AID 504364)
# Summary of the method: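 Image-based DNA content read-out: Hoechst stain 40 min, total nuclear fluorescence intensity (ex 405 nm, em 500-530 nm) after 48 h compound exposure of 250 SW480 cells/well at 37 C, 5% CO2, versus DMSO vehicle.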
# [10] = molecular target: Tyrosyl-DNA phosphodiesterase 1 (Homo sapiens) (UniProt Q9NUW8); assay: Confirmation Assay for Inhibitors of Tyrosyl-DNA Phosphodiesterase (TDP1) (AID 489007); conditions: recombinant human TDP1 enzymatic activity, dose-response; note: potency is the fitted concentration of half-maximal effect; nearly all actives have a fitted effect of over 40% in size
# Chain of Tyrosyl-DNA phosphodiesterase 1 (Homo sapiens) (Q9NUW8 whole entry, looked up): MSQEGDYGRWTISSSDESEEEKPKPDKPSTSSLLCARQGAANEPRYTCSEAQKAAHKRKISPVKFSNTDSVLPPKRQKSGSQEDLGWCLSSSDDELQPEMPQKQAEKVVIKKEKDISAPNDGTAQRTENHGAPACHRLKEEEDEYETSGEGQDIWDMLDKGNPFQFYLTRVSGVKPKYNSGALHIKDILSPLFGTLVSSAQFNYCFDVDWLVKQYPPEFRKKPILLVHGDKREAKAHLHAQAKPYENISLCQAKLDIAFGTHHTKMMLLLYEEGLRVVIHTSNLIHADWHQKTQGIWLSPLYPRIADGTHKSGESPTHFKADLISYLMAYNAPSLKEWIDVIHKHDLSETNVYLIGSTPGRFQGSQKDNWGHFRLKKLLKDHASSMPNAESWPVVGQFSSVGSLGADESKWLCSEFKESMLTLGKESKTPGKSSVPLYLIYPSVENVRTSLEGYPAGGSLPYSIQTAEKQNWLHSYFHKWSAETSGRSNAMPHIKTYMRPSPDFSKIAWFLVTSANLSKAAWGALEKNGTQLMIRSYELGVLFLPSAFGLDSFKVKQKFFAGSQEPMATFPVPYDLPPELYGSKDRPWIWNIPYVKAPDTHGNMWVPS
# Summary of the method: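 AlphaScreen assay of tyrosine-FITC cleavage from a biotinylated DNA substrate (15 nM) by E. coli-expressed human Tdp1 (1 nM). Sequence: compound preincubation 15 min, reaction 5 min, bead detection 10 min, all at room temperature. No-enzyme wells give maximum signal.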
structure (smiles),measurement,setting,value
Nc1ncnc2c1ncn2[C@@H]1O[C@H](CO)[C@@H](O)[C@H]1O,Potency,[1],inactive
same,Potency,[2],inactive
same,Potency,[3],inactive
same,outcome,[4],inactive
same,Potency,[5],inactive
same,viability change,[5],4.32%
same,outcome,[6],inactive
same,outcome,[7],inactive
CC(C)C(=O)c1c(C(C)C)nn2ccccc12,Potency,[1],inactive
same,Potency,[3],inactive
same,outcome,[4],inactive
same,outcome,[6],inactive
same,outcome,[8],inactive
same,outcome,[9],inactive
same,outcome,[7],inactive
CC1=C(/C=C/C(C)=C/C=C/C(C)=C/C(=O)O)C(C)(C)CCC1,Potency,[1],inactive
same,Potency,[3],inactive
same,outcome,[4],inactive
same,Potency,[5],inactive
same,viability change,[5],-3.39%
same,outcome,[6],inactive
same,outcome,[8],inactive
same,outcome,[9],inactive
same,outcome,[7],inactive
CCN(CC)C(C)CN1c2ccccc2Sc2ccccc21 (centres undefined),Potency,[1],inactive
same,Potency,[3],inactive
same,outcome,[4],inactive
same,Potency,[5],inactive
same,viability change,[5],-0.429%
same,outcome,[6],inactive
same,outcome,[7],inactive
Nc1cc(=O)[nH]c(N)n1,Potency,[1],inactive
same,Potency,[3],inactive
same,outcome,[4],inactive
same,Potency,[5],inactive
same,viability change,[5],1.17%
same,outcome,[6],inactive
same,outcome,[8],inactive
same,outcome,[9],inactive
same,outcome,[7],inactive
CNC(=O)Oc1ccc2c(c1)[C@]1(C)CCN(C)[C@@H]1N2C,Potency,[1],inactive
same,Potency,[2],inactive
same,Potency,[3],inactive
same,outcome,[4],inactive
same,Potency,[5],inactive
same,viability change,[5],11.7%
same,outcome,[6],inactive
same,outcome,[8],inactive
same,outcome,[9],inactive
same,outcome,[7],inactive
CN(C)CC[C@@H](c1ccc(Cl)cc1)c1ccccn1,Potency,[1],inactive
same,Potency,[3],inactive
same,outcome,[4],inactive
same,Potency,[5],inactive
same,viability change,[5],8.9%
same,outcome,[6],inactive
same,outcome,[8],inactive
same,outcome,[9],inactive
same,outcome,[7],inactive
CC1=C(CC(=O)O)c2cc(F)ccc2/C1=C\c1ccc(S(C)(=O)=O)cc1,Potency,[1],inactive
same,Potency,[3],inactive
same,Potency,[5],inactive
same,viability change,[5],-17.2%
same,outcome,[6],inactive
same,outcome,[8],inactive
same,outcome,[9],inactive
same,outcome,[7],inactive
CN1CCN(C2Cc3ccccc3Sc3ccc(Cl)cc32)CC1 (centres undefined),Potency,[1],0.199 µM (active)
same,Potency,[2],inactive
same,Potency,[3],inactive
same,Potency,[5],inactive
same,viability change,[5],-10.9%
same,outcome,[6],inactive
same,outcome,[8],inactive
same,outcome,[9],inactive
same,outcome,[7],inactive
CC1=C(CC(=O)O)c2cc(F)ccc2/C1=C\c1ccc(S(C)=O)cc1 (centres undefined),Potency,[1],inactive
same,Potency,[2],inactive
same,Potency,[3],inactive
same,outcome,[4],inactive
same,Potency,[5],inactive
same,viability change,[5],-1.89%
same,outcome,[6],inactive
same,outcome,[8],inactive
same,outcome,[9],inactive
same,outcome,[7],inactive
OCc1cc(C(O)CNCCCCCCOCCCCc2ccccc2)ccc1O (centres undefined),Potency,[1],inactive
same,Potency,[2],inactive
same,Potency,[3],inactive
same,outcome,[4],inactive
same,outcome,[6],inactive
same,outcome,[8],inactive
same,outcome,[9],inactive
same,outcome,[7],inactive
CC(CN1c2ccccc2Sc2ccccc21)N(C)C (centres undefined),Potency,[1],10 µM (active)
same,Potency,[3],inactive
same,outcome,[4],inactive
same,Potency,[5],inactive
same,viability change,[5],5.51%
same,outcome,[6],inactive
same,outcome,[8],inactive
same,outcome,[9],inactive
same,outcome,[7],inactive
O=Cc1ccccc1C=O,Potency,[10],14.1 µM (active)
CCCCCCCCCCCCCCCCCCOCC(O)CO (centres undefined),Potency,[2],inactive
CNCC(O)c1ccc(O)c(O)c1 (centres undefined),Potency,[3],inactive
same,outcome,[4],inactive
same,Potency,[5],inactive
same,viability change,[5],1.42%
same,outcome,[6],inactive
same,outcome,[8],inactive
same,outcome,[9],inactive
same,outcome,[7],inactive
C[C@@H]1CN(c2c(F)c(F)c3c(=O)c(C(=O)O)cn(C4CC4)c3c2F)C[C@H](C)N1,Potency,[2],inactive
Cc1ccc2nc(N)[nH]c(=O)c2c1Sc1ccncc1,Potency,[2],inactive
CCN(CC)CCNC(=O)c1c(C)[nH]c(/C=C2\C(=O)Nc3ccc(F)cc32)c1C,Potency,[2],inactive
CC(C(O)c1ccc(O)cc1)N1CCC(Cc2ccccc2)CC1 (centres undefined),Potency,[2],inactive
same,Potency,[3],inactive
same,Potency,[5],inactive
same,viability change,[5],-19.8%
same,outcome,[6],inactive
same,outcome,[8],inactive
same,outcome,[9],inactive
same,outcome,[7],inactive
CN(C)CCCN1c2ccccc2Sc2ccc(Cl)cc21,Potency,[3],inactive
same,Potency,[5],inactive
same,viability change,[5],4.06%
same,outcome,[6],inactive
same,outcome,[8],inactive
same,outcome,[7],inactive
CC(CN(C)C)CN1c2ccccc2CCc2ccccc21 (centres undefined),Potency,[3],inactive
same,outcome,[4],inactive
same,outcome,[6],inactive
same,outcome,[8],inactive
same,outcome,[9],inactive
same,outcome,[7],inactive
Cc1cc(N)c2ccccc2[n+]1CCCCCCCCCC[n+]1c(C)cc(N)c2ccccc21,Potency,[2],inactive
same,Potency,[3],inactive
same,outcome,[6],inactive
same,outcome,[8],inactive
same,outcome,[9],inactive
same,outcome,[7],inactive
NC(CSCC(=O)O)C(=O)O (centres undefined),Potency,[2],inactive
Oc1cccc(O)c1,Potency,[2],inactive
Cc1c(O)cccc1C(=O)N[C@@H](CSc1ccccc1)[C@H](O)CN1C[C@H]2CCCC[C@H]2C[C@H]1C(=O)NC(C)(C)C,Potency,[2],inactive
CSc1ccc2c(c1)N(CCC1CCCCN1C)c1ccccc1S2 (centres undefined),Potency,[3],inactive
same,outcome,[4],inactive
same,outcome,[6],inactive
same,outcome,[8],inactive
same,outcome,[9],inactive
same,outcome,[7],inactive
CCN(CC)CCNC(=O)c1cc(Cl)c(N)cc1OC,Potency,[3],inactive
same,outcome,[4],inactive
same,Potency,[5],inactive
same,viability change,[5],-1.22%
same,outcome,[6],inactive
same,outcome,[8],inactive
same,outcome,[9],inactive
same,outcome,[7],inactive
CCOC(CN1CCN(CC(C)C(=O)c2ccccc2)CC1)c1ccccc1 (centres undefined),Potency,[2],inactive
NCC(=O)CCC(=O)O,Potency,[2],inactive
Nc1ccc(S(=O)(=O)Nc2ccc(Cl)nn2)cc1,Potency,[2],inactive
COC(=O)C1=C(C)NC(C)=C(C(=O)OC)C1c1ccccc1[N+](=O)[O-],outcome,[6],inactive
same,outcome,[8],inactive
same,outcome,[9],inactive
same,outcome,[7],inactive
Cc1cc2c(cc1S(N)(=O)=O)S(=O)(=O)CCC2,Potency,[2],inactive
CC(C)(C)[C@]1(O)CCN2C[C@H]3c4ccccc4CCc4cccc(c43)[C@@H]2C1,Potency,[3],inactive
same,outcome,[4],inactive
same,Potency,[5],inactive
same,viability change,[5],-7.91%
same,outcome,[6],inactive
same,outcome,[7],inactive
CN(C)CCC=C1c2ccccc2CCc2ccccc21,Potency,[3],inactive
same,outcome,[4],inactive
same,Potency,[5],inactive
same,viability change,[5],9.1%
same,outcome,[6],inactive
same,outcome,[8],inactive
same,outcome,[9],inactive
same,outcome,[7],inactive
CCOc1ccc2ccccc2c1C(=O)N[C@@H]1C(=O)N2[C@@H]1SC(C)(C)[C@@H]2C(=O)O,Potency,[2],inactive
Nc1ccc(S(=O)(=O)NC(=O)c2ccccc2)cc1,Potency,[2],inactive
CN(C)CCCN1c2ccccc2CCc2ccccc21,Potency,[3],inactive
same,outcome,[4],inactive
same,Potency,[5],inactive
same,viability change,[5],-5.46%
same,outcome,[6],inactive
CN(C)CCN(Cc1ccccc1)c1ccccn1,Potency,[2],inactive
